# Results reported in ChEMBL document CHEMBL1157539, “Thousands of chemical starting points for antimalarial lead identification” (Nature, 2010).
# What was measured:
# Assay type in all cases: functional
# Plasmodium falciparum [1] = assay: GSK_TCMDC: Inhibition of Plasmodium falciparum 3D7 in whole red blood cells, using parasite LDH activity as an index of growth. Test compounds present at 2uM
# Plasmodium falciparum [2] = assay: GSK_TCMDC: Inhibition of Plasmodium falciparum Dd2 in whole red blood cells, using parasite LDH activity as an index of growth. Test compounds present at 2uM
# HepG2 = assay: GSK_TCMDC: Percent inhibition of human HepG2 cell line. Test compounds present at 10uM.
SMILES,Inhibition (Plasmodium falciparum [1]) [%],Inhibition (Plasmodium falciparum [2]) [%],Inhibition (HepG2) [%]
COc1cccc(-c2ccc(O)c(CNCCc3cccc(F)c3)c2)n1,96,67,0
Cc1ccc(NC(=O)c2ccc3ncccc3c2)cc1OC1CCN(CCC(C)C)CC1.O=C(O)C(F)(F)F,94,48,2
COc1ccc2nccc(N3CCC(SCCNCc4ccc5c(n4)NC(=O)CS5)C3)c2n1.Cl (stereo not given),95,100,34
NC1CCN(Cc2ccc(-c3cccc(-c4nc5cc(F)ccc5[nH]4)c3)cc2)C1.O=C(O)C(F)(F)F (stereo not given),100,16,47
Cc1[nH]cc(Br)c(=O)c1-c1ccc(Oc2ccccc2)cc1,97,96,0
NC(=O)c1ccccc1OCC(=O)Nc1cccc(-c2cccc(-c3nc4ccccc4[nH]3)c2)c1,88,46,23
Cl.NCC1(c2nc(-c3ccc(Cl)c(O)c3)c(-c3ccncc3)[nH]2)CCCCC1,98,98,48
CCCCCCCN1CC[C@@H](CCCc2ccnc3ccc(OCC4CCCNC4)cc23)[C@@H](CC)C1.Cl (stereo not given in full),98,100,99
CCCN1CCN(c2ccccc2NS(=O)(=O)c2ccc(C(=O)Nc3ccc(Cl)cc3)cc2)CC1.O=C(O)C(F)(F)F,84,9,17
O=C(Nc1cc(F)cc(F)c1)N1CCOC(CCN2CCC3(CCc4ccccc43)CC2)(c2ccc(Cl)c(Cl)c2)C1 (stereo not given),100,86,32
